Inconclusive results are not listed. The source made the active and inactive calls. Calls come from the whole dose curve; as a rule, active = well fitted curve in the direction sought with a large enough effect; inconclusive = small, poorly fitted or top-dose-only effect, or another doubt; inactive = no such curve, though single readings can be large; an effect the other way counts as inactive or inconclusive.
Key:
[1] = Quantitative High-Throughput drug screen in 47 multiple myeloma cell lines against the NCATS MIPE library collection: KMS12PE_JCRB cell viability assay (AID 1918972); note: nearly all actives have a fitted effect of over 30% in size; note: potency is the fitted concentration of half-maximal effect
How it was run: (§1)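 qHTS of the MIPE 4.0 collection: 500 myeloma cells/well, 48 h drug exposure at 37C in 5% CO2, then CellTiter-Glo for 5 min at room temperature before luminescence reading.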

[2] = Quantitative High-Throughput drug screen in 47 multiple myeloma cell lines against the NCATS MIPE library collection: KMS20_JCRB cell viability assay (AID 1918973); note: nearly all actives have a fitted effect of over 45% in size; note: potency is the fitted concentration of half-maximal effect
How it was run: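 Inhibition of cell viability is measured here. Each line was plated at 500 cells per well, treated with MIPE 4.0 drugs, kept 48 hours at 37C, then assayed for ATP content by CellTiter-Glo luminescence.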

[3] = Quantitative High-Throughput drug screen in 47 multiple myeloma cell lines against the NCATS MIPE library collection: KMS26_JCRB cell viability assay (AID 1918975); note: nearly all actives have a fitted effect of over 45% in size; note: potency is the fitted concentration of half-maximal effect
How it was run: as §1

[4] = Quantitative High-Throughput drug screen in 47 multiple myeloma cell lines against the NCATS MIPE library collection: MMM1_PLB cell viability assay (AID 1918976); note: nearly all actives have a fitted effect of over 35% in size; note: potency is the fitted concentration of half-maximal effect
How it was run: (§2)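 Viability after 48 h drug exposure was measured as ATP-dependent luminescence. Cells, 500 per well, sat at 37 °C under 5% CO2; DMSO wells set 100%, media-only wells 0%.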

[5] = Quantitative High-Throughput drug screen in 47 multiple myeloma cell lines against the NCATS MIPE library collection: MM1S_ATCC cell viability assay (AID 1918980); note: nearly all actives have a fitted effect of over 45% in size; note: potency is the fitted concentration of half-maximal effect
How it was run: as §2

[6] = Quantitative High-Throughput drug screen in 47 multiple myeloma cell lines against the NCATS MIPE library collection: KMS28PE_JCRB cell viability assay (AID 1918983); note: nearly all actives have a fitted effect of over 35% in size; note: potency is the fitted concentration of half-maximal effect
How it was run: as §2

[7] = Quantitative High-Throughput drug screen in 47 multiple myeloma cell lines against the NCATS MIPE library collection: L363_DSMZ cell viability assay (AID 1918984); conditions: L363 myeloma viability, CellTiter-Glo ATP luminescence, 48 h; viability (% of control): at 45.8 µM (top of the series); note: nearly all actives have a fitted effect of over 40% in size; note: potency is the fitted concentration of half-maximal effect
How it was run: as §2

[8] = Quantitative High-Throughput drug screen in 47 multiple myeloma cell lines against the NCATS MIPE library collection: OCIMY7_PLB cell viability assay (AID 1918987); conditions: OCI-MY7 myeloma viability, CellTiter-Glo ATP, 48 h; viability (% of DMSO): at 45.8 µM (top of the series); note: nearly all actives have a fitted effect of over 65% in size; note: potency is the fitted concentration of half-maximal effect
How it was run: as §2

[9] = Quantitative High-Throughput drug screen in 47 multiple myeloma cell lines against the NCATS MIPE library collection: OCIMY5_PLB cell viability assay (AID 1918988); note: potency is the fitted concentration of half-maximal effect; nearly all actives have a fitted effect of over 65% in size
How it was run: as §2

[10] = Quantitative High-Throughput drug screen in 47 multiple myeloma cell lines against the NCATS MIPE library collection: U266_ATCC cell viability assay (AID 1919864); note: nearly all actives have a fitted effect of over 35% in size; note: potency is the fitted concentration of half-maximal effect
How it was run: as §2

[11] = Quantitative High-Throughput drug screen in 47 multiple myeloma cell lines against the NCATS MIPE library collection: XG6_PLB cell viability assay (AID 1919865); note: nearly all actives have a fitted effect of over 40% in size; note: potency is the fitted concentration of half-maximal effect
How it was run: as §2

[12] = Quantitative High-Throughput drug screen in 47 multiple myeloma cell lines against the NCATS MIPE library collection: NCIH929_DSMZ cell viability assay (AID 1918978); note: nearly all actives have a fitted effect of over 35% in size; note: potency is the fitted concentration of half-maximal effect
How it was run: as §2

[13] = Quantitative High-Throughput drug screen in 47 multiple myeloma cell lines against the NCATS MIPE library collection: OCIMY1_PLB cell viability assay (AID 1918979); note: nearly all actives have a fitted effect of over 35% in size; note: potency is the fitted concentration of half-maximal effect
How it was run: as §2

[14] = Quantitative High-Throughput drug screen in 47 multiple myeloma cell lines against the NCATS MIPE library collection: MM1R_ATCC cell viability assay (AID 1918981); note: nearly all actives have a fitted effect of over 35% in size; note: potency is the fitted concentration of half-maximal effect
How it was run: as §2

[15] = Quantitative High-Throughput drug screen in 47 multiple myeloma cell lines against the NCATS MIPE library collection: LP1_DSMZ cell viability assay (AID 1918982); note: nearly all actives have a fitted effect of over 35% in size; note: potency is the fitted concentration of half-maximal effect
How it was run: as §2

[16] = Quantitative High-Throughput drug screen in 47 multiple myeloma cell lines against the NCATS MIPE library collection: KMS34_JCRB cell viability assay (AID 1918985); note: potency is the fitted concentration of half-maximal effect; nearly all actives have a fitted effect of over 40% in size
How it was run: as §2

[17] = Quantitative High-Throughput drug screen in 47 multiple myeloma cell lines against the NCATS MIPE library collection: OPM1_PLB cell viability assay (AID 1918989); note: nearly all actives have a fitted effect of over 40% in size; note: potency is the fitted concentration of half-maximal effect
How it was run: as §2

[18] = Quantitative High-Throughput drug screen in 47 multiple myeloma cell lines against the NCATS MIPE library collection: SKMM1_PLB cell viability assay (AID 1919863); conditions: SKMM1 myeloma viability, CellTiter-Glo ATP, 48 h; viability: hits give low values
How it was run: as §2

[19] = Quantitative High-Throughput drug screen in 47 multiple myeloma cell lines against the NCATS MIPE library collection: MOLP8_DSMZ cell viability assay (AID 1918977); note: nearly all actives have a fitted effect of over 45% in size
How it was run: as §2

Measured: Potency

Nc1ncnc2c1c(-c1cccc(OCc3ccccc3)c1)cn2C1CC(CN2CCC2)C1 (stereo unspecified)
active: [1] 16.6 µM | [2] 3.72 µM | [3] 4.69 µM | [4] 2.96 µM | [5] 2.96 µM | [6] 3.32 µM | [7] 1.87 µM | [8] 0.296 µM | [9] 4.18 µM | [10] 16.6 µM | [11] 14.8 µM

O=C(NC[C@H](O)CO)c1ccncc1Nc1ccc(I)cc1F
inactive: [4] | [15]
active: [1] 14.8 µM | [2] 0.0526 µM | [12] 8.33 µM | [13] 0.0935 µM | [5] 18.7 µM | [14] 13.2 µM | [7] 13.2 µM | [16] 1.18 µM | [8] 0.209 µM | [17] 18.7 µM | [18] 8.33 µM | [10] 20.9 µM | [11] 7.43 µM

NC(=O)c1noc([C@H](CCCC2CCCCC2)CC(=O)NO)n1
inactive: [6] | [7]
active: [1] 5.26 µM | [2] 18.7 µM | [3] 11.8 µM | [4] 16.6 µM | [12] 14.8 µM | [5] 16.6 µM | [8] 3.32 µM | [9] 16.6 µM | [17] 23.5 µM | [18] 13.2 µM | [10] 20.9 µM | [11] 23.5 µM

O=C(c1ccc(F)c(F)c1Nc1ccc(I)cc1F)N1CC(O)([C@H]2CCCCN2)C1
active: [1] 16.6 µM | [2] 0.372 µM | [3] 23.5 µM | [12] 14.8 µM | [5] 18.7 µM | [14] 23.5 µM | [6] 18.7 µM | [7] 1.66 µM | [9] 18.7 µM | [17] 11.8 µM | [18] 16.6 µM | [10] 23.5 µM | [11] 18.7 µM
inactive: [8]

Cc1ccc2c(=O)c3cccc(CC(=O)O)c3oc2c1C
inactive: [1] | [4] | [13] | [15] | [6]
active: [2] 33.2 µM | [3] 20.9 µM | [5] 14.8 µM | [14] 18.7 µM | [8] 26.4 µM | [9] 18.7 µM

C=CCc1cccc(C=NNC(=O)CN2CCN(Cc3ccccc3)CC2)c1O
active: [1] 4.18 µM | [2] 20.9 µM | [4] 16.6 µM | [12] 26.4 µM | [13] 8.33 µM | [5] 9.35 µM | [14] 10.5 µM | [6] 20.9 µM | [7] 6.62 µM | [16] 4.69 µM | [8] 14.8 µM | [9] 7.43 µM | [17] 20.9 µM | [11] 9.35 µM

CC=C1C2C=C(C)CC1(N)c1ccc(=O)[nH]c1C2 (stereo unspecified)
inactive: [1] | [2] | [3] | [19] | [12] | [5] | [14] | [15] | [6] | [7] | [8] | [17] | [10] | [11]

Cc1ccc(NC(=O)Nc2cc(C(F)(F)F)ccc2F)cc1Nc1ccc2c(c1)NC(=O)C2=Cc1ccc[nH]1
active: [1] 2.35 µM | [2] 5.9 µM | [3] 37.2 µM | [4] 33.2 µM | [12] 4.18 µM | [14] 26.4 µM | [15] 26.4 µM | [7] 7.43 µM | [8] 2.96 µM | [9] 23.5 µM | [11] 5.26 µM

O=C1CN2Cc3c(ccc(Cl)c3Cl)N=C2N1
inactive: [1] | [2] | [13] | [7]
active: [4] 23.5 µM | [5] 18.7 µM | [6] 23.5 µM | [9] 23.5 µM | [17] 13.2 µM

Nc1nc(Cl)nc2c1ncn2[C@@H]1O[C@H](CO)[C@@H](O)[C@H]1F
active: [1] 0.833 µM | [2] 0.0264 µM | [4] 2.09 µM | [12] 0.0332 µM | [6] 0.0418 µM | [7] 0.0526 µM | [9] 0.0743 µM | [17] 1.48 µM | [10] 1.48 µM | [11] 0.0235 µM

O=C(Nc1ccc(OC(F)(F)F)cc1)c1sccc1NCc1ccnc2ccccc12
active: [1] 18.7 µM | [2] 3.72 µM | [3] 18.7 µM | [4] 16.6 µM | [12] 20.9 µM | [5] 20.9 µM | [14] 20.9 µM | [15] 20.9 µM | [6] 20.9 µM | [16] 10.5 µM | [8] 16.6 µM | [9] 2.96 µM | [17] 20.9 µM | [18] 18.7 µM

Cc1[nH]c(C=C2C(=O)Nc3ccc(S(=O)(=O)N(C)c4cccc(Cl)c4)cc32)c(C)c1C(=O)N1CCN(C)CC1
active: [1] 7.43 µM | [2] 5.26 µM | [3] 23.5 µM | [4] 18.7 µM | [12] 11.8 µM | [5] 26.4 µM | [14] 23.5 µM | [15] 18.7 µM | [6] 23.5 µM | [16] 20.9 µM | [8] 18.7 µM | [18] 20.9 µM | [10] 23.5 µM | [11] 9.35 µM

Source: PubChem BioAssay (NCATS)
